Laboratory results published in PubChem BioAssay (NCI).
About 83,000 compounds went through this panel and 20% of them were active in at least one assay; those are over-represented in the sample as a whole.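 Cell lines were cultured in 96-well plates, exposed to a single compound concentration, and assessed for percent growth 48 hours later.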 Values without a mark were called inactive. Active and inactive are the calls of the source. Rule for the calls: active = growth percent below 10; inactive = the rest.

How the values were obtained:
Assay in all cases: NCI-60 one-dose screen, 48 h (100 = growth as untreated, 0 = no growth, -100 = all killed)
Settings in all cases: 10 µM unless noted
[1] = test system: NCI-H23 lung
[2] = test system: NCI-H226 lung
[3] = test system: NCI-H322M lung
[4] = test system: HOP-62 NSCLC
[5] = test system: NCI-H460 lung
[6] = test system: HOP-92 NSCLC
[7] = test system: NCI-H522 lung
[8] = test system: A549/ATCC NSCLC
[9] = test system: 786-0 renal
[10] = test system: COLO 205 colon
[11] = test system: DU-145 prostate
[12] = test system: K-562 leukemia
[13] = test system: MALME-3M melanoma
[14] = test system: MDA-MB-231 breast
[15] = test system: RXF 393 renal
[16] = test system: SF-268 CNS
[17] = test system: SF-295 CNS
[18] = test system: SF-539 CNS
[19] = test system: UACC-257 melanoma
[20] = test system: M14 melanoma

CC(=O)N1N=C(c2ccc(F)cc2)CC1c1sc(N(C)Cc2ccccc2)nc1Cl (stereo not given)
growth [1]: 85.1%
growth [2]: 102%
growth [3]: 99.6%
growth [4]: 91.7%
growth [5]: 106%
growth [6]: 85.9%
growth [7]: 81.6%
growth [8]: 88.6%
growth [9]: 84.9%
growth [10]: 98.7%
growth [11]: 103%
growth [12]: 75.1%
growth [13]: 102%
growth [14]: 101%
growth [15]: 101%
growth [16]: 87.1%
growth [17]: 97.6%
growth [18]: 104%
growth [19]: 118%
growth [20]: 95.2%

Nc1nc(Nc2cccnc2)sc1C(=O)c1ccccc1F
growth [1]: 37.9%
growth [2]: 24.4%
growth [3]: 54.7%
growth [4]: 21.2%
growth [5]: 21.7%
growth [6]: 51.8%
growth [7]: 71.4%
growth [8]: 27%
growth [9]: 18.2%
growth [10]: 20.5%
growth [11]: 17.8%
growth [12]: 66.5%
growth [13]: 157%
growth [14]: 83.1%
growth [15]: -42% (active)
growth [16]: 20.8%
growth [17]: 34.9%
growth [18]: -3.32% (active)
growth [19]: 72.9%
growth [20]: 59.2%

O=C(CCCOc1ccc(Br)cc1)Nc1ncc(Cc2ccc(F)cc2)s1
growth [1]: 86.5%
growth [2]: 88.8%
growth [3]: 78.5%
growth [4]: 75.3%
growth [5]: 90.4%
growth [6]: 58%
growth [7]: 75.1%
growth [8]: 84.8%
growth [9]: 86.3%
growth [10]: 63.3%
growth [11]: 79.8%
growth [12]: 37.1%
growth [13]: 73.1%
growth [14]: 79.5%
growth [15]: 69.2%
growth [16]: 73%
growth [17]: 68.9%
growth [18]: 68.3%
growth [19]: 93.4%
growth [20]: 51%

O=C(NNc1ccccc1)c1ncc[nH]1
growth [1]: 96.2%
growth [2]: 62.6%
growth [3]: 82.8%
growth [4]: 73%
growth [5]: 100%
growth [6]: 95.1%
growth [7]: 50.8%
growth [8]: 64.4%
growth [9]: 75.2%
growth [10]: 79.7%
growth [11]: 55.8%
growth [12]: 7.21% (active)
growth [13]: 54.1%
growth [14]: 81.5%
growth [15]: 107%
growth [16]: 59.3%
growth [17]: 90.2%
growth [18]: 48.7%
growth [19]: 71.5%
growth [20]: 37.4%

Cc1ccc(-c2nc(SCC(=O)c3ccc(C#N)cc3)[nH]c(=O)c2C#N)cc1
growth [1]: 105%
growth [2]: 110%
growth [3]: 106%
growth [4]: 103%
growth [5]: 115%
growth [6]: 108%
growth [7]: 82.1%
growth [8]: 98.4%
growth [9]: 96.1%
growth [10]: 88.9%
growth [11]: 102%
growth [12]: 96.3%
growth [13]: 99.2%
growth [14]: 100%
growth [15]: 117%
growth [16]: 96%
growth [17]: 103%
growth [18]: 92.2%
growth [19]: 100%
growth [20]: 96.7%

CCCn1nc(C(=O)N2CCCCC2)c2c1CCC(N1CCC(c3ccncc3)CC1)C2 (stereo not given)
growth [1]: 105%
growth [2]: 116%
growth [3]: 108%
growth [4]: 113%
growth [5]: 110%
growth [6]: 111%
growth [7]: 90.5%
growth [8]: 102%
growth [9]: 101%
growth [10]: 115%
growth [11]: 105%
growth [12]: 101%
growth [13]: 115%
growth [14]: 118%
growth [15]: 117%
growth [16]: 97%
growth [17]: 106%
growth [18]: 107%
growth [19]: 102%
growth [20]: 97.3%

C/C(=C(\c1ccc(OCCN2CCOCC2)cc1)c1ccc(OC(=O)C2CCCCC2)cc1)c1ccc(Cl)cc1
growth [1]: 88.9%
growth [2]: 103%
growth [3]: 91.9%
growth [4]: 99.4%
growth [5]: 97.5%
growth [6]: 71%
growth [7]: 62.8%
growth [8]: 92.9%
growth [9]: 80.6%
growth [10]: 103%
growth [11]: 103%
growth [12]: 66.1%
growth [13]: 104%
growth [14]: 98.8%
growth [15]: 94.9%
growth [16]: 95.8%
growth [17]: 106%
growth [18]: 105%
growth [19]: 99%
growth [20]: 87.4%

S=c1nc(CS)[nH]c2ccccc12
growth [1]: 89.5%
growth [2]: 87.4%
growth [3]: 95.6%
growth [4]: 89.6%
growth [5]: 100%
growth [6]: 96.8%
growth [7]: 95.6%
growth [8]: 96.6%
growth [9]: 103%
growth [10]: 112%
growth [11]: 108%
growth [12]: 104%
growth [13]: 86.6%
growth [14]: 82.8%
growth [15]: 109%
growth [16]: 92.4%
growth [17]: 94.6%
growth [18]: 94.7%
growth [19]: 95.9%
growth [20]: 98.2%
